Experimental data reported in ChEMBL document CHEMBL1157539, “Thousands of chemical starting points for antimalarial lead identification” (Nature, 2010).

What was measured:
Type in all cases: functional
[1] = tested on: Plasmodium falciparum; experiment: GSK_TCMDC: Inhibition of Plasmodium falciparum 3D7 in whole red blood cells, using parasite LDH activity as an index of growth. Test compounds present at 2uM
[2] = tested on: Plasmodium falciparum; experiment: GSK_TCMDC: Inhibition of Plasmodium falciparum Dd2 in whole red blood cells, using parasite LDH activity as an index of growth. Test compounds present at 2uM
[3] = tested on: HepG2; experiment: GSK_TCMDC: Percent inhibition of human HepG2 cell line. Test compounds present at 10uM.

| SMILES | Inhibition [1] [%] | Inhibition [2] [%] | Inhibition [3] [%] |
| --- | --- | --- | --- |
| CS(=O)(=O)CCNCc1cccc(-c2ccc3c(Nc4ccc(Oc5cccnc5)cc4)ccnc3c2)c1 | 100 | 99 | 27 |
| COc1ccc(C2C(C(=O)Nc3ccc4c(c3)OCO4)c3cc(OC)c(OC)cc3C(=O)N2C)cc1 (stereo not given) | 89 | 54 | 12 |
| O=C(Nc1cc(Cl)cc(Cl)c1)c1cc(Cl)c(=O)n(Cc2cccc(Cl)c2)c1 | 100 | 62 | 8 |
| COc1ccc(NC(=O)Nc2ccc(-c3cccc(-c4nc5cccc(C)c5[nH]4)c3)cc2)cc1 | 100 | 75 | 33 |
| Cc1cccc2nc(-c3ccc(-c4ccc(CN5CCN(CC6CCCN(C)C6)CC5)cc4)s3)[nH]c12.O=C(O)C(F)(F)F (stereo not given) | 100 | 99 | 63 |
| COc1ccc(-c2ccc(NC(=O)c3cccc(C#N)c3)cc2)cc1CN1CCN(C)CC1.O=C(O)C(F)(F)F | 100 | 59 | 26 |
| N=C(N)CCN(Cc1ccc(Cl)cc1)c1ccc(Cl)cc1 | 96 | 92 | 22 |
| N#Cc1ccccc1N1CCN(C2CCC(NC(=O)c3n[nH]c4cc(C(F)(F)F)ccc34)CC2)CC1 (stereo not given) | 84 | 34 | 15 |
| COc1cc(Nc2nccc(-c3c(-c4cccc(NC(=O)c5c(F)cccc5F)c4)nn4ccccc34)n2)cc(OC)c1OC | 98 | 98 | 74 |
| Nc1ncc(-c2cn[nH]c2)cc1-c1nc2cc(Cl)cnc2[nH]1 | 100 | 70 | 40 |
